Laboratory results as given in PubChem BioAssay AID1159580 (chemical genetic matrix, 2015).
“And” between values parts separate entries of the source, which are not always exact repeats. Identical values can stand only once. The campaign covered roughly 5,500 compounds. About 2,000 (36%) were called active. Roughly 18% stayed inconclusive and do not appear here. Cut-off read from the data, not from the text of the source: active = normalized growth mostly below about 0.91 (no sharp cut-off); inconclusive = no clear call, values can overlap the other calls; inactive = mostly above about 0.92. The list shows a part of the results.

Assay: chemical genetic growth profiling, strain panel (AID 1159580);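 note: tested at 20 µM; growth read once vehicle control cultures reached saturation at 30 °C; 1 = growth at the plate median or of vehicle wells; lower values mean less growth of the strain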
Settings: S. cerevisiae deletion strains, growth OD
[1] = locus YHR030C, strain SLT2, active compounds read low
[2] = locus YHR079C, strain IRE1, active compounds read low
[3] = locus YJL095W, strain BCK1, active compounds read low
[4] = locus YJR066W, strain TOR1, active compounds read low
[5] = locus YLR113W, strain HOG1, active compounds read low
[6] = locus YNL183C, strain NPR1, active compounds read low
[7] = locus YOR231W, strain MKK1, active compounds read low
[8] = locus YPL256C, strain CLN2, active compounds read low
[9] = locus YAL013W, strain DEP1, active compounds read low
[10] = locus YBR229C, strain ROT2, active compounds read low
[11] = locus YDL101C, strain DUN1, active compounds read low
[12] = locus YEL061C, strain CIN8, active compounds read low
[13] = locus YGR078C, strain PAC10, active compounds read low
[14] = locus YJL187C, strain SWE1, active compounds read low
[15] = locus YJR043C, strain POL32, active compounds read low
[16] = locus YJR075W, strain HOC1, active compounds read low
[17] = locus YKL190W, strain CNB1, active compounds read low
[18] = locus YLR039C, strain RIC1, active compounds read low
[19] = locus YLR262C, strain YPT6, active compounds read low
[20] = locus YMR263W, strain SAP30, active compounds read low
[21] = locus YNL153C, strain GIM3, active compounds read low
[22] = locus YPL241C, strain CIN2, active compounds read low

Measured: normalized growth

C[C@H]1CC2C([C@@H](O)C[C@@]3(C)C2CC[C@]3(O)C(=O)COC(=O)CCC(=O)O)[C@@]2(C)C=CC(=O)C=C12 (some centres not stated)
inactive: [1] 0.999 | [2] 1.02 | [3] 1.02 | [4] 1 | [5] 1.04 | [6] 0.995 | [7] 1.06 | [8] 1.03

CC1=C2[C@H]3OC(=O)[C@@H](C)[C@@H]3CC[C@@]2(C)C=CC1=O
inactive: [9] 1.01 | locus YAL021C, strain ccr4, active compounds read low 0.97 | locus YAL026C, strain drs2, active compounds read low 0.968 | locus YAL030W, strain snc1, active compounds read low 0.982 | locus YBL061C, strain skt5, active compounds read low 0.968 | locus YBR009C, strain hhf1, active compounds read low 0.975 | locus YBR021W, strain FUR4, active compounds read low 0.972 | locus YBR023C, strain chs3, active compounds read low 0.953 | locus YBR171W, strain sec66, active compounds read low 0.962 | [10] 1.01 | locus YBR231C, strain swc5, active compounds read low 0.992 | locus YBR279W, strain paf1, active compounds read low 0.994 | locus YCL011C, strain gbp2, active compounds read low 0.979 | locus YCL016C, strain dcc1, active compounds read low 0.995 | locus YCL029C, strain bik1, active compounds read low 1.04 | locus YCL061C, strain MRC1, active compounds read low 0.976 | locus YCL069W, strain vba3, active compounds read low 0.967 | locus YCR088W, strain abp1, active compounds read low 0.976 | locus YDL005C, strain med2, active compounds read low 0.964 | locus YDL035C, strain GPR1, active compounds read low 1.02 | locus YDL040C, strain nat1, active compounds read low 0.979 | locus YDL074C, strain BRE1, active compounds read low 1.02 | [11] 1.02 | locus YDL185W, strain tfp1, active compounds read low 1.02 | locus YDL192W, strain arf1, active compounds read low 1.03 | locus YDR001C, strain nth1, active compounds read low 0.98 | locus YDR069C, strain doa4, active compounds read low 0.946 | locus YDR101C, strain arx1, active compounds read low 1.01 | locus YDR137W, strain rgp1, active compounds read low 0.972 | locus YDR159W, strain sac3, active compounds read low 0.941 | locus YDR162C, strain NBP2, active compounds read low 1.02 | locus YDR195W, strain ref2 0.953 | locus YDR297W, strain sur2, active compounds read low 0.968 | locus YDR318W, strain mcm21, active compounds read low 1.04 | locus YDR334W, strain swr1, active compounds read low 0.96 | locus YDR335W, strain msn5, active compounds read low 0.987 | locus YDR388W, active compounds read low 1.01 | locus YDR392W, strain spt3, active compounds read low 0.99 | locus YDR502C, strain sam2, active compounds read low 1.02 | locus YEL003W, strain gim4, active compounds read low 0.98 | locus YEL037C, strain rad23, active compounds read low 0.978 | locus YEL061C, strain CIN8 (second series), active compounds read low 0.972 | [12] 1.01 | locus YER015W, strain faa2, active compounds read low 0.974 | locus YER016W, strain bim1, active compounds read low 0.978 | locus YER110C, active compounds read low 1.02 | locus YER111C, strain swi4, active compounds read low 0.963 | locus YER155C, strain BEM2 (second series), active compounds read low 0.946 | locus YER155C, strain BEM2, active compounds read low 1 | locus YER167W, strain BCK2, active compounds read low 1.01 | locus YFR010W, strain ubp6, active compounds read low 0.953 | locus YGL078C, strain dbp3, active compounds read low 1.02 | locus YGL086W, strain mad1, active compounds read low 1.01 | locus YGL167C, strain pmr1, active compounds read low 0.963 | locus YGL173C, strain kem1, active compounds read low 0.974 | locus YGL227W, strain vid30, active compounds read low 0.984 | locus YGL240W, strain doc1, active compounds read low 0.963 | locus YGL248W, strain PDE1, active compounds read low 1.03 | locus YGL253W, strain hxk2, active compounds read low 0.98 | [13] 1.02 | locus YGR135W, strain pre9, active compounds read low 1.03 | locus YGR229C, strain SMI1, active compounds read low 1.05 | locus YGR252W, strain gcn5, active compounds read low 0.991 | locus YHR013C, strain ard1, active compounds read low 0.956 | locus YHR027C, strain rpn1, active compounds read low 0.986 | [1] 0.981 | locus YHR079C, strain IRE1 (second series), active compounds read low 1.02 | [2] 1 | locus YHR094C, strain hxt1, active compounds read low 1.03 | locus YHR129C, strain ARP1, active compounds read low 1.01 | locus YHR142W, strain chs7, active compounds read low 0.98 | locus YHR200W, strain rpn10, active compounds read low 1.01 | locus YIL066C, strain RNR3, active compounds read low 1.02 | locus YIL073C, strain SPO22, active compounds read low 1.06 | locus YIL125W, strain kgd1, active compounds read low 1.02 | locus YIR030C, strain dcg1, active compounds read low 1.02 | locus YJL092W, strain hpr5, active compounds read low 0.975 | locus YJL095W, strain BCK1 (second series), active compounds read low 0.964 | [3] 1.03 and 0.993 | locus YJL115W, strain asf1, active compounds read low 0.973 | locus YJL129C, strain trk1, active compounds read low 0.962 | locus YJL134W, strain LCB3, active compounds read low 1.01 | locus YJL154C, strain vps35, active compounds read low 0.98 | locus YJL164C, strain tpk1, active compounds read low 0.984 | locus YJL166W, strain qcr8, active compounds read low 0.969 | locus YJL168C, strain set2, active compounds read low 1.02 | locus YJL187C, strain SWE1 (second series), active compounds read low 1.02 | [14] 0.966 | [15] 1.01 | [4] 0.956 | [16] 1.02 | locus YKL009W, strain mrt4, active compounds read low 1.03 | locus YKL068W, active compounds read low 0.995 | locus YKL085W, strain MDH1 (second series), active compounds read low 1.02 | locus YKL085W, strain MDH1, active compounds read low 1.02 | locus YKL160W, strain elf1, active compounds read low 0.994 | [17] 1.01 | locus YKR001C, strain vps1, active compounds read low 1.03 | locus YKR026C, strain gcn3, active compounds read low 0.965 | locus YKR091W, strain srl3, active compounds read low 0.983 | locus YLL001W, strain dnm1, active compounds read low 0.996 | locus YLL026W, active compounds read low 0.995 | locus YLL041C, strain sdh2, active compounds read low 0.998 | locus YLR027C, strain aat2, active compounds read low 0.979 | [18] 1.04 | locus YLR058C, strain SHM2, active compounds read low 1.02 | locus YLR102C, strain apc9, active compounds read low 1.03 | [5] 0.963 | locus YLR221C, strain rsa3, active compounds read low 0.959 | locus YLR258W, strain gsy2, active compounds read low 0.985 | locus YLR262C, strain YPT6 (second series), active compounds read low 0.997 | [19] 1.06 | locus YLR268W, strain sec22, active compounds read low 1.02 | locus YLR320W, strain mms22, active compounds read low 0.978 | locus YLR342W, strain FKS1 (second series), active compounds read low 1.01 | locus YLR342W, strain FKS1, active compounds read low 0.974 | locus YLR357W, strain rsc2, active compounds read low 0.948 | locus YLR370C, strain arc18, active compounds read low 0.977 | locus YLR371W, strain rom2, active compounds read low 1.01 | locus YLR384C, strain iki3, active compounds read low 0.96 | locus YLR418C, strain cdc73, active compounds read low 1.03 | locus YML016C, strain PPZ1, active compounds read low 1.02 | locus YML032C, strain rad52, active compounds read low 1.02 | locus YML120C, strain ndi1, active compounds read low 1.01 | locus YML124C, strain tub3, active compounds read low 1.02 | locus YMR058W, strain fet3, active compounds read low 0.977 | locus YMR078C, strain ctf18, active compounds read low 1.04 | locus YMR125W, strain sto1, active compounds read low 0.968 | locus YMR129W, active compounds read low 0.997 | locus YMR205C, strain PFK2, active compounds read low 0.982 | locus YMR223W, strain ubp8, active compounds read low 1.01 | locus YMR231W, strain pep5, active compounds read low 0.973 | [20] 1.02 | locus YMR307W, strain GAS1, active compounds read low 1.05 | locus YNL067W, strain RPL9B, active compounds read low 1.02 | locus YNL071W, strain lat1, active compounds read low 0.994 | [21] 1.03 | [6] 0.951 | locus YNL209W, strain ssb2, active compounds read low 0.981 | locus YNL233W, strain BNI4, active compounds read low 1.02 | locus YNL248C, strain rpa49, active compounds read low 0.962 | locus YNL250W, strain rad50, active compounds read low 1.04 | locus YNL271C, strain bni1, active compounds read low 1.02 | locus YNL298W, strain CLA4, active compounds read low 1.03 | locus YNL307C, strain MCK1, active compounds read low 1.03 | locus YNL322C, strain KRE1 (second series), active compounds read low 0.954 | locus YNR049C, strain mso1, active compounds read low 0.983 | locus YNR052C, strain pop2, active compounds read low 1.01 | locus YOL012C, strain htz1 0.992 | locus YOL147C, strain pex11, active compounds read low 1.02 | locus YOR001W, strain rrp6, active compounds read low 0.939 | locus YOR061W, strain CKA2, active compounds read low 1.02 | locus YOR069W, strain VPS5, active compounds read low 1.01 | locus YOR070C, strain gyp1, active compounds read low 0.984 | locus YOR080W, strain dia2, active compounds read low 0.97 | locus YOR083W, strain WHI5, active compounds read low 1.01 | locus YOR106W, strain vam3, active compounds read low 1 | locus YOR136W, strain idh2, active compounds read low 1.01 | locus YOR144C, strain elg1, active compounds read low 1.02 | locus YOR184W, strain ser1, active compounds read low 1.03 | [7] 0.965 | locus YOR265W, strain rbl2, active compounds read low 0.99 | locus YOR270C, strain vph1, active compounds read low 0.926 | locus YOR290C, strain snf2, active compounds read low 0.982 | locus YOR316C, strain cot1, active compounds read low 1.02 | locus YPL051W, strain arl3, active compounds read low 0.987 | locus YPL078C, strain atp4, active compounds read low 0.988 | locus YPL106C, strain sse1, active compounds read low 0.96 | locus YPL240C, strain hsp82, active compounds read low 0.964 | [22] 1.01 | [8] 0.977 | locus YPR119W, strain clb2, active compounds read low 1.01 | locus YPR141C, strain kar3, active compounds read low 1.02 | locus YPR163C, strain tif3, active compounds read low 1.03 | locus YPR167C, strain met16, active compounds read low 1.02 | strain wtn01, active compounds read low 1

O=C(NNc1c(Cl)cc(Cl)cc1Cl)NC(=O)c1ccccc1F
inactive: [9] 0.997 | [10] 0.982 | [11] 0.998 | locus YDL134C, strain PPH21, active compounds read low 1.02 | locus YDR150W, strain NUM1, active compounds read low 1.02 | [12] 0.996 | [13] 1 | [1] 0.905 | locus YHR087W, strain rtc3, active compounds read low 1.02 | [14] 0.999 | [15] 1 | [16] 0.99 | [17] 1.02 | [18] 0.936 | locus YLR058C, strain SHM2 (second series), active compounds read low 1.02 | locus YLR085C, strain ARP6, active compounds read low 0.992 | [19] 0.965 | locus YML094W, strain GIM5, active compounds read low 1 | locus YMR219W, strain ESC1, active compounds read low 1.02 | [20] 1.01 | locus YNL128W, strain TEP1, active compounds read low 1.01 | [21] 0.989 | locus YNL298W, strain CLA4 (second series), active compounds read low 0.986 | locus YNL322C, strain KRE1, active compounds read low 1 | locus YNR030W, strain Alg12, active compounds read low 1.04 | locus YPL055C, strain LGE1, active compounds read low 1.01 | [22] 0.986 | locus YPR135W, strain CTF4, active compounds read low 0.966
